The list is not random: actives were taken first. Their share in the collection is about 19%.
TDP1 cell CPT: qHTS for Inhibitors of human tyrosyl-DNA phosphodiesterase 1 (TDP1): qHTS in cells in presence of CPT; chicken DT40 Tdp1-/-;hTDP1 cells + 20 nM CPT, ATP luminescence, 48 h; Potency, µM (titrated, usually from 46.2 µM), hits mostly inhibitors; 420,000 compounds, 12% hits; note: nearly all actives have a fitted effect of over 55% in size
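Cell growth measured by CellTiter-Glo luminescence after a minimum 48 h, 37 C compound exposure with 20 nM CPT in Tdp1-knockout DT40 cells stably expressing hTDP1, seeded 400/well; qHTS titration format.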
TDP1 cell noCPT: qHTS for Inhibitors of human tyrosyl-DNA phosphodiesterase 1 (TDP1): qHTS in cells in absence of CPT; DT40 Tdp1-/- hTDP1 cells, no CPT, ATP luminescence, 48 h; Potency, µM (top dose mostly 46.2 µM), hits mostly inhibitors; 420,000 compounds, 15% hits; note: nearly all actives have a fitted effect of over 55% in size
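DT40 Tdp1-/-;hTDP1 cells, no CPT (DMSO vehicle only), 400 cells/well; compounds pin-transferred; ≥48 hr, 37 °C; CellTiter-Glo 30 min RT dark, luminescence read.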
ELG1 repair inh: qHTS screen for small molecules that inhibit ELG1-dependent DNA repair in human embryonic kidney (HEK293T) cells expressing luciferase-tagged ELG1 | HEK293T ELG1-luciferase reporter, luminescence, 16 h; DNA damage induced by 5-fluorouridine | Potency, µM (doses to about 46.1 µM), actives largely listed as inhibitors | 330,000 compounds, 2.3% hits; note: nearly all actives have a fitted effect of over 55% in size
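Luminescence from the luciferase reporter, measured 30 min after ONE-Glo reagent at room temperature, was the read-out. Beforehand, 2,000 cells per well were exposed for 16 hr at 37 °C to 5-fluorouridine together with compound or vehicle.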
Giardia killer: Small Molecules that selectively kill Giardia lamblia: qHTS; Giardia lamblia trophozoite viability; 340,000 compounds, 0.15% hits; AID 540267, 2011; activity change, % at 7.66 µM, hits read low; in the data active = activity change below about -80%; inconclusive = between about -30% and that limit;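 note: parasites exposed to compound for two days anaerobically before the ATP read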
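Luminescent ATP signal served as the viability read-out, measured 15-30 min after adding ATP detection reagent to trophozoites that had been incubated with compounds for 48 hrs at 37 deg C anaerobically at 100 cells/well.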
TDP1 inh: qHTS Assay for Inhibitors of Tyrosyl-DNA Phosphodiesterase (TDP1); Tyrosyl-DNA phosphodiesterase 1 (Homo sapiens), Q9NUW8; recombinant TDP1, AlphaScreen DNA substrate cleavage; Potency, µM (highest dose often 130 µM), usual class: inhibitors; 350,000 compounds, 0.28% hits; AID 485290, 2010; note: nearly all actives have a fitted effect of over 40% in size
Target sequence (Q9NUW8 whole entry, looked up): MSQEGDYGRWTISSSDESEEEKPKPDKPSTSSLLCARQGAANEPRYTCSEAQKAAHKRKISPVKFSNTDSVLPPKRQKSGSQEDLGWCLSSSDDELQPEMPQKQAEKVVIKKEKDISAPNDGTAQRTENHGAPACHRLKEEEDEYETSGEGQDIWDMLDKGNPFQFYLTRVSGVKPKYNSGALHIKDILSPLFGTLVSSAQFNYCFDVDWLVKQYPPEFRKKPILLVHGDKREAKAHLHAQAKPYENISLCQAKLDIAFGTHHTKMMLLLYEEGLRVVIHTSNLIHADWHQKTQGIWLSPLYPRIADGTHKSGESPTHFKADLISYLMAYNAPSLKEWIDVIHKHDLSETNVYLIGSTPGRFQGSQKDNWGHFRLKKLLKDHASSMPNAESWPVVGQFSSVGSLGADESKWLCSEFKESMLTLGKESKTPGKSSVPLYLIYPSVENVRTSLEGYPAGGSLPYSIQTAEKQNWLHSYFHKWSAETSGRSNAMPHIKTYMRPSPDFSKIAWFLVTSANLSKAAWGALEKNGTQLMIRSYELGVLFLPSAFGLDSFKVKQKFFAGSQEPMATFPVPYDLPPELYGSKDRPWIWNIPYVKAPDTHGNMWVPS
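Enzyme-compound mixtures sat 15 min at room temperature, followed by a 5 min reaction with 15 nM final substrate and 10 min with AlphaScreen beads. Recombinant human Tdp1 was used at 1 nM final.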
IL1B secr inh: qHTS for Inhibitors of Inflammasome Signaling: IL-1-beta AlphaLISA Primary Screen | AID 743279, 2014 | activity change, % at 57.5 µM | 360,000 compounds, 4.7% hits | THP-1 LPS/ATP IL-1B secretion, AlphaLISA, 16 h; stronger effect = lower value; in the data active = activity change below about -50%; inconclusive = mostly about -30% to -49%
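Secreted IL-1B measured by AlphaLISA bead assay after 16 h compound exposure of THP-1 cells; compounds (final up to 57.5 uM) added 1 h before LPS (250 ng/mL) and ATP (1.25 mM) stimulation; lower signal means less secretion.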
A number is an active result; i = inactive; ? = inconclusive; nt = no result given; [ ] = another dose, or the depositor's remark. Unless noted, calls come from the whole dose curve; as a rule, active = well fitted curve in the direction sought with a large enough effect; inconclusive = small, poorly fitted or top-dose-only effect, or another doubt; inactive = no such curve, though single readings can be large; an effect the other way counts as inactive or inconclusive.

SMILES	TDP1 cell CPT	TDP1 cell noCPT	ELG1 repair inh	Giardia killer	TDP1 inh	IL1B secr inh
CCn1c(SCc2ccccc2Cl)nc(=O)c2c(C(=O)OC)cc(C3CC3)nc21	11.6µM	16.4µM	nt	nt	i	nt
Cc1ccc2c(c1)cc(C(=O)NCc1ccccc1C)n2C	i	i	nt	nt	i	nt
COc1ccccc1CNC(=O)CCCn1c(=O)c2ccccc2n(CC(=O)Nc2c(C)cc(C)cc2C)c1=O	?	?	nt	nt	i	nt
Cc1cccc(C)c1NC(=O)CN(C)CC(=O)Nc1ccccc1Oc1ccccc1	i	?	12µM	i	i	i
Cc1cc(Cl)cc(Cl)c1OCCOc1cccc2cccnc12	23µM	?	i	i	i	i
CCc1c(C)nc2ncnn2c1NCCc1ccc(Cl)cc1	16.4µM	9.2µM	?	i	i	i
CC1(C(=O)NCc2ccccc2)Cc2c(-c3ccc4c(c3)OCO4)ccnc2O1 (stereo not given)	0.651µM	0.82µM	nt	nt	nt	i
Cc1cc(C(=O)NNC(=O)c2ccc(C(F)(F)F)cc2)no1	i	i	i	i	i	nt
COc1ccc(S(=O)(=O)N2CCSC2c2ccc(OC)c(OC)c2)cc1 (stereo not given)	?	16µM	23µM	i	nt	i
Cc1ccc(CS(=O)Cc2ccc(C(=O)N3CCN(c4ccccn4)CC3)o2)cc1 (stereo not given)	21µM	?	i	i	i	i
Cc1cccc(CN2C(=O)N(c3ccc(C(C)C)cc3)S(=O)(=O)c3ccccc32)c1	?	23µM	nt	nt	i	nt
COc1ccc(CNC(=O)N2CCc3nc(Nc4cc(OC)c(OC)c(OC)c4)ncc3C2)cc1	?	?	nt	nt	nt	i
COc1ccc(C(=O)C(CN2CCOCC2)c2ccccc2)cc1 (stereo not given)	2.9µM	3.3µM	?	i	i	-99
CCOC(=O)Cc1csc(NC(=O)c2cc(-c3ccncc3)nc3ccccc23)n1	16µM	?	?	i	i	i
COc1cccc(Cn2c(=O)c(-c3ccc(F)cc3)nc3cnc(N4CCNCC4)nc32)c1	13µM	23.1µM	nt	nt	nt	nt
CC(C)[C@H](NC(=O)c1ccccc1)C(=O)OCC(=O)Nc1sccc1C(N)=O	i	?	?	i	i	i
Cn1c(SCC(=O)NCc2ccco2)nnc1-c1ccc(NC(=O)c2ccccc2)cc1	i	?	nt	nt	nt	nt
Cn1cc(C(=O)Nc2ccc(F)c(Cl)c2)cn1	i	?	i	i	i	i
C=CCOc1ccc(C(=O)Nc2ccccc2C(=O)NCc2cccnc2)cc1	6.51µM	8.2µM	i	i	nt	i
COc1cccc(Cn2cnc(-c3ccccc3OC)c2-c2ccco2)c1	18µM	18µM	nt	nt	nt	i
Cn1c(=O)c2c(nc(NCc3cccnc3)n2Cc2cccc(C(F)(F)F)c2)n(C)c1=O	18.4µM	7.31µM	?	i	i	i
COc1ccc(-c2[nH]nc3nc(-c4cc(Br)ccc4OC)cc(C(=O)O)c23)cc1	i	i	nt	nt	i	nt
Oc1c(CN2CCN(c3ccccc3)CC2)cc(Br)c2cccnc12	5.2µM	3.3µM	?	i	nt	i
COc1ccc(/C=C2/C=Cc3ccccc32)cc1	i	?	nt	nt	nt	nt
COc1cccc(CNC(=O)Cn2ncc3c4ccccc4n(Cc4ccccc4)c3c2=O)c1	i	i	nt	nt	i	nt
SMILES	TDP1 cell CPT	TDP1 cell noCPT	ELG1 repair inh	Giardia killer	TDP1 inh	IL1B secr inh
O=c1[nH]c2cc3c(cc2cc1C(c1nnnn1Cc1ccccc1)N1CCCc2ccccc21)OCO3 (stereo not given)	21µM	23µM	0.65µM	i	i	i
CCO/C(C)=N/Oc1cnc2ccccc2c1	i	i	nt	nt	nt	i
CC/C=C\CC[C@H](OC(=O)c1ccc(Br)cc1)C1=CCCCC1=O	nt	nt	nt	nt	i[21 µM]	nt
CC1(C)CN(c2ccccc2)N(C(=O)c2ccc(F)cc2)C1=O	?	?	i	i	i	i
Nc1ccccc1C(=O)N1CCCC1	i	i	i	i	i	i
Cc1ccc(N2CCn3c2nc2c3c(=O)n(C/C=C/c3ccccc3)c(=O)n2C)cc1C	i	i	nt	nt	i	nt
O=C(CN1CCOCC1)N/N=C/c1cccc2ccccc12	i	i	i	i	nt	i
COc1ccc(/C=C/c2c(-c3ccc(OC)cc3)oc(=O)c3cc(OC)c(OC)cc23)cc1	?	?	5.8µM	i	i	i
O=C(COC(=O)CN1C(=O)C2CCCCC2C1=O)NNC(=O)c1ccc(Cl)cc1 (stereo not given)	i	i	i	i	i	i
COc1ccccc1NC(=O)C1=C(C)Nc2nc(-c3cccs3)nn2C1c1cccnc1 (stereo not given)	?	i	18µM	i	i	i
COc1ccccc1NC(=O)C(C)Sc1nc(-c2ccccc2)cn1N (stereo not given)	?	i	i	i	i	i
O=S(=O)(c1ccc(Br)cc1)N1CCN(c2nc(-c3ccccc3)nc3ccccc23)CC1	?	?	nt	i	i	nt
NC(=O)CSc1ccc(S(=O)(=O)N2CCCCC2)cn1	i	i	?	i	i	i
O=C(NCCN1CCOCC1)c1ccc2ccccc2c1	21µM	i	?	i	i	i
CCN(CC)C(=O)C1=C(C)N(Cc2ccc(F)cc2)C(=O)C(CC(=O)NC(c2ccccc2)c2ccccc2)C1 (stereo not given)	?	21µM	nt	nt	nt	?
CCCCC[C@H](C)N1C[C@H](COCc2ccccc2)Oc2cc(N3CCC[C@H]3CO)ccc2S1(=O)=O	?	20.6µM	nt	nt	nt	-55.3
COc1ccc(S(=O)(=O)Nc2ccc(N3CCOCC3)cc2)cc1Br	?	?	i	i	i	i
CNC(=O)C1=C(C)Nc2nc3ccccc3n2C1c1cccc(OC)c1 (stereo not given)	i	i	i	i	i	i
O=C(Nc1nc(-c2ccccc2)cs1)C1c2ccccc2Oc2ccccc21	i	i	i	i	i	i
OCCc1c[nH]c2ccc(OCc3ccccc3)cc12	i	i	i	?	i	i
CC(C(=O)NN=C(c1ccccc1)c1ccccc1)N1CCOCC1 (stereo not given)	?	16µM	i	i	i	i
COc1cc2c(NC3CCN(C)CC3)nc(N3CCCN(C)CC3)nc2cc1OCCCCN(C)C	i	?	nt	nt	nt	nt
CCc1ccc2[nH]c(=O)c(C3C(C#N)=C(N)Oc4c3ccc3cccnc43)cc2c1 (stereo not given)	12µM	8.2µM	12µM	i	i	i
CCn1c(SCC(=O)Nc2ccccc2)nc2c([nH]c3ccccc32)c1=O	i	?	nt	nt	i	nt

High-throughput results deposited in PubChem BioAssay by National Center for Advancing Translational Sciences (NCATS).
